PubChem BioAssay (NCI)
“And” between values parts separate entries of the source, which are not always exact repeats. Equal values may be shown once. This is part of a sample that, as a whole, favours compounds with a hit. Of some 79,000 tested, about 15% had one in any assay. No stated cut-off is given here; in the data, active means growth inhibition above about 70%; inactive means the rest.

Legend:
[1] = NCI Yeast Anticancer Drug Screen. Data for the rad50 strain (AID 155);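 further: 0% = growth of vehicle-only cultures of the same strain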; conditions: S. cerevisiae rad50 strain growth inhibition, stronger effect = higher value; at 50.0 µM unless noted
Method in brief: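 Inhibition values express reduced yeast growth in compound-treated cultures relative to vehicle-treated controls.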

[2] = NCI Yeast Anticancer Drug Screen. Data for the mec2-1 strain (AID 157); conditions: S. cerevisiae mec2-1 strain, stronger effect = higher value; at 50.0 µM unless noted
Method in brief: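 Each compound was tested on mec2-1 yeast, a strain altered in DNA damage repair or cell cycle control. Growth inhibition is reported relative to vehicle.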

[3] = NCI Yeast Anticancer Drug Screen. Data for the sgs1 mgt1 strain (AID 161);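 further: 0% = growth of cultures given vehicle only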; conditions: S. cerevisiae sgs1 mgt1 strain, stronger effect = higher value; at 50.0 µM unless noted
Method in brief: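 Read-out: growth inhibition vs vehicle controls. Cells: mutant yeast strain deficient in DNA damage repair.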

[4] = NCI Yeast Anticancer Drug Screen. Data for the cln2 rad14 strain (AID 165);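 further: 0% = growth equal to vehicle treated cultures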; conditions: S. cerevisiae cln2 rad14 strain, stronger effect = higher value; at 50.0 µM unless noted
Method in brief: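 Test compounds were added to cln2 rad14 yeast cultures; inhibition of growth was then determined by comparison with vehicle treatment.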

[5] = NCI Yeast Anticancer Drug Screen. Data for the bub3 strain (AID 167); conditions: S. cerevisiae bub3 mutant strain, stronger effect = higher value; at 50.0 µM unless noted
Method in brief: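 Steps: expose the mutant yeast strain to compound; grow alongside vehicle-treated cultures; measure growth; express inhibition against the vehicle cultures.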

[6] = NCI Yeast Anticancer Drug Screen. Data for the mlh1 rad18 strain (AID 175); conditions: S. cerevisiae mlh1 rad18 strain growth inhibition, stronger effect = higher value; at 50.0 µM unless noted
Method in brief: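 Inhibition values reflect reduced growth of mutant yeast versus vehicle-treated controls following compound exposure; the mutations affect DNA damage repair.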

Measured: growth inhibition

CCCN(CCC)CC(O)CNc1cc(OC)cc2cccnc12 (stereo not given)
inactive: [1] 9.75% | [2] -16.2% | [3] 6.7% | [4] -35.7% | [5] 19.9% | [6] 5.7%

O=NN(CCCl)C(=O)Oc1ccccc1
inactive: [1] -1.95% | [2] -10.6% | [3] -0.05% | [4] 0.15% | [5] -1.9% | [6] -11.3%

CC(=O)c1ccc(O)c(/C=C2\CCOC2=O)c1
inactive: [1] 8.2% | [2] 8.4% | [3] -9% | [4] -3.45% | [5] 9.55% | [6] 7.7%

C=C1C(=O)C23CC1CCC2C12CO[C@H](O)[C@H]1C(C)(C)[C@H](OC(C)=O)C[C@H]2OC3=O (stereo not given in full)
inactive: [1] 4.75% | [2] 4.15% | [3] 1.8% | [4] 6.1% | [5] 0.85% | [6] -76.2%

O=C1NC(N/N=C\C(O)C(O)C(O)C(O)CO)=N/C1=C/c1ccc(Cl)cc1 (stereo not given)
inactive: [1] 28.1% and 32% | [2] 8.95% and 15.7% | [3] 1.45% and 10.8% | [4] -0.6% and 13.4% | [5] -0.2% and 6.45% | [6] 10.6% and 9.2%

CCCCCCCCCCCCC(C)O (stereo not given)
inactive: [1] -23.2% | [2] -50.1% | [3] -18.8% | [4] 5.05% | [5] -21.1% | [6] -24.8%

COc1ccc2nc3cc([N+](=O)[O-])ccc3c(NCCCN(CCO)CCO)c2c1
inactive: [1] -6.7% | [2] -1.75% | [3] 6.9% | [4] 1.75% | [5] 7.75% | [6] 2.6%

CCOC(=O)C(=O)Nc1cc(C)no1
inactive: [1] 4.95% | [2] 9.85% | [3] -6.6% | [4] -25.6% | [5] -25.1% | [6] -2%

COc1ccccc1C1OC(N)=C(O)C1=O (stereo not given)
inactive: [1] -14.4% | [2] -5.15% | [3] 7.3% | [4] -15.3% | [5] -2.5% | [6] 13.9%

CC(C)c1cccc(C(C)C)c1NC(=O)C(=O)Cc1nc2ccc([N+](=O)[O-])cc2[nH]c1=O
inactive: [1] 26.6% | [2] 19.6% | [3] 34.6% | [4] 25.3% | [5] 24.6% | [6] 40.8%

Cc1ccc(S(=O)(=O)C2CC(=O)N(c3ccc(F)c(Cl)c3)C2=O)cc1 (stereo not given)
inactive: [1] -26.6% | [2] 4.55% | [3] -7.6% | [4] -19.2% | [5] 4.2% | [6] -11.7%

CN(C)c1ccc(/C=C(\NC(=O)c2ccccc2)c2nc3ccccc3c(=O)o2)cc1
inactive: [1] 8.45% | [2] 10.3% | [3] 3.95% | [4] 11.5% | [5] -15.8% | [6] -9.3%

CC1=CC(C)C(C(=O)OCC(C)C)C(C(=O)OCC(C)C)C1 (stereo not given)
inactive: [1] -13.2% | [2] -6% | [3] -5.1% | [4] 1.45% | [5] 23% | [6] -22.4%

COc1cc2cnc3c4cc(OC(C)C)c(OC)cc4ccc3c2cc1OC
inactive: [1] -10% | [2] -15.3% | [3] -20.1% | [4] 5.75% | [5] -5.3% | [6] -29.4%

CC12CC(O)C3C(CCC4CC(O)CCC43C)C1CCC2C(=O)CO (stereo not given)
inactive: [1] 13.6% | [2] 14.2% | [3] 7.3% | [4] 13.2% | [5] 12.1% | [6] 10.4%

COC(=O)CCC1(C)C2CCC1(C)/C(=N/O)C2 (stereo not given)
inactive: [1] -10.2% | [2] 3.15% | [3] 2.35% | [4] 0.45% | [5] -21.1% | [6] 6.7%

CCOC(OCC)c1ccc(OC)c(OC)c1
inactive: [1] 13.5% | [2] -5.3% | [3] 8.95% | [4] -0.1% | [5] 3.45% | [6] 9.6%

CC12CCC([C@H](C(O)C3CCCCC3)C1=O)C2(C)C (stereo not given in full)
inactive: [1] -2.7% | [2] -16.6% | [3] -12.8% | [4] 16.6% | [5] -5.7% | [6] -5.1%

COc1ccc2nc3cc([N+](=O)[O-])ccc3c(NCCCN(C)C)c2c1
inactive: [1] 7.05% | [2] -1.9% | [3] 45.4% | [4] 20.9% | [5] 8.25% | [6] 5.4%

Cc1ccc(S(=O)(=O)Oc2ccc3oc4cccc(NCCN(C)C)c4c(=O)c3c2)cc1
inactive: [1] -3.5% | [2] -13.7% | [3] -21.4% | [4] 5% | [5] -6.4% | [6] 3.1%
